activation, Potency and viability data for 19 compounds are collected here from PubChem BioAssay (NCATS).

The target of assay [1] is Cellular tumor antigen p53 (Homo sapiens) (UniProt P04637). Kind of assay: Primary qHTS for small molecule compounds that upregulate eGFP-tagged delta133p53alpha (in N-terminal) cells. (AID 2060322).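 For activation: series mostly up to about 56 µM; 0% = DMSO vehicle and 100% = reference activator.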 Note: nearly all actives have a fitted effect of over 75% in size. Note: potency is the fitted concentration of half-maximal effect. The conditions noted are these: NCI-H358 eGFP-delta133p53alpha fluorescence, 24 h; activation: hits give high values. In short, it runs like this:
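NCI-H358 cells pre-induced 24 h with 10 ng/ml doxycycline to express N-terminal eGFP-delta133p53alpha, then dosed 24 h at 37C without doxycycline; fixed, Hoechst-stained, GFP intensity by laser scanning cytometry, normalized to DMSO (0%) and 57.5 uM 5-azacytidine (100%).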

For assay [2] the target is unchanged. Put plainly: Primary qHTS for small molecule compounds that upregulate eGFP-tagged delta133p53alpha (in C-terminal) cells. (AID 2060324). Note: potency is the fitted concentration of half-maximal effect. In short, it runs like this: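 C-terminal eGFP-tagged delta133p53alpha NCI-H358 line; dox-induced (100 ng/ml, 24 h) then plated without dox; compounds pinned in titration, 24 h 37 °C/5% CO2; PFA fix, Hoechst nuclei; GFP by LSC.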
For orientation: qHTS replaces the single test concentration by a dilution series.

The target in assay [3] is Aldehyde dehydrogenase, mitochondrial (Homo sapiens) (UniProt P05091). Kind of assay: qHTS for Inhibitors of the Aldehyde Dehydrogenase Family (ALDH2) Validation screens (AID 2061302; active = well fitted inhibition curve with a large enough effect; title and protocol of this record describe different tests; note: potency is the fitted concentration of half-maximal effect).
In assay [4] the target is Retinaldehyde dehydrogenase 3 (Homo sapiens) (UniProt P47895). Kind of assay: qHTS for Inhibitors of the Aldehyde Dehydrogenase Family (ALDH1A3) Validation screen (AID 2061312). Note: % is set by controls: 0 for no effect and ±100 for the full control effect; nearly all actives have a fitted effect of over 45% in size.
Assay [5] can be described thus: BET inhibitor-based combinations targeting novel dependencies in MECOM-rearranged (r) AML: SET-2 cell line (AID 2202231).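 For viability: plate controls were DMSO treated cells for no effect and wells without cells for full effect.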 Note: nearly all actives have a fitted effect of over 35% in size. Note: potency is the fitted concentration of half-maximal effect. The conditions noted are these: SET-2 AML cells viability, CellTiter-Glo luminescence, 48 h; viability: hits give low values, concentration not given here. In short, it runs like this:
(§1)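 Cells were plated at 500 per well and exposed to an 11-point dose series of each drug for 48 hr. Viability was measured by CellTiter-Glo luminescence, normalized to DMSO and empty-well controls, and summarized as AUC and per-cell-line Z-AUC.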

The nature of assay [6]: BET inhibitor-based combinations targeting novel dependencies in MECOM-rearranged (r) AML: MV-4-11 cell line (AID 2202233). Note: nearly all actives have a fitted effect of over 45% in size. Note: potency is the fitted concentration of half-maximal effect. In short, it runs like this: (§2)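 Activity is given as area under the curve and as Z-AUC, mean-centred within each cell line. It comes from 11-point dose curves normalized to DMSO and empty wells. CellTiter-Glo luminescence was read after 48 hr drug exposure of 500 cells/well.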

Assay [7] in a line: BET inhibitor-based combinations targeting novel dependencies in MECOM-rearranged (r) AML: HNT-34 cell line (AID 2202234). Note: nearly all actives have a fitted effect of over 35% in size. Note: potency is the fitted concentration of half-maximal effect. Summed up:
as §2

Assay [8] in a line: BET inhibitor-based combinations targeting novel dependencies in MECOM-rearranged (r) AML: UCSD-AML1 cell line (AID 2202235). Note: nearly all actives have a fitted effect of over 40% in size. Note: potency is the fitted concentration of half-maximal effect. In short, it runs like this:
as §2

A short description of assay [9]: BET inhibitor-based combinations targeting novel dependencies in MECOM-rearranged (r) AML: AML-191 cell line (AID 2202236; note: nearly all actives have a fitted effect of over 35% in size; note: potency is the fitted concentration of half-maximal effect). In short, it runs like this: as §1
Assay [10] is described as follows: BET inhibitor-based combinations targeting novel dependencies in MECOM-rearranged (r) AML: AML-194 cell line (AID 2202237; note: nearly all actives have a fitted effect of over 40% in size; note: potency is the fitted concentration of half-maximal effect). In short, it runs like this:
as §1

A short description of assay [11]: BET inhibitor-based combinations targeting novel dependencies in MECOM-rearranged (r) AML: OCI-AML3 cell line (AID 2202232). Note: nearly all actives have a fitted effect of over 35% in size. Note: potency is the fitted concentration of half-maximal effect. The conditions noted are these: Potency: OCI-AML3 viability. In short, it runs like this: as §1

For orientation: viability means a read-out of living cells in per cent, often relative to untreated cells.

Values joined by “and” are separate entries in the source; they are usually repeats but may differ in a detail not shown here. Equal values may be shown once. Records with an inconclusive call do not appear. Unmarked numbers belong to inactive results. Active and inactive are the calls of the source. Unless noted, calls come from the whole dose curve; as a rule, active = well fitted curve in the direction sought with a large enough effect; inconclusive = small, poorly fitted or top-dose-only effect, or another doubt; inactive = no such curve, though single readings can be large; an effect the other way counts as inactive or inconclusive.

Sequence of Cellular tumor antigen p53 (Homo sapiens) (P04637 whole entry, looked up): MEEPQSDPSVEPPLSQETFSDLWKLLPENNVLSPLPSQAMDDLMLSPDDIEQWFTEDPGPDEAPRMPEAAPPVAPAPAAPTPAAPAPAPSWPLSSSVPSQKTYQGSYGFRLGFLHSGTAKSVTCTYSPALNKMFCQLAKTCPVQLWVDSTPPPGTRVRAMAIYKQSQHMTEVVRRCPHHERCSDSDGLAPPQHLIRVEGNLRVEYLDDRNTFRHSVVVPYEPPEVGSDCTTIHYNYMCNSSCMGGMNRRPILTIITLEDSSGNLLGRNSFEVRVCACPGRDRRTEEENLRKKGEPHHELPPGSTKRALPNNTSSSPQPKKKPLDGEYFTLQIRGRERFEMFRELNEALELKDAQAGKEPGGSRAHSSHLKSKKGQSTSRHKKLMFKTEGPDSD

On to `Cc1cc(C)c(/C=C2\C(=O)Nc3ccccc32)[nH]1`, for which the activation in assay [1] was -35.1%. Moreover, the Potency in assay [2] is 30.1 µM (active); in assay [6], 0.742 µM (active); in [7] it was 0.296 µM (active); in assay [9], 11.8 µM (active). The Potency entry in [3], in assay [4], in [8] and in assay [10] was “inactive” throughout. Also, in [5], the viability is 96.4%.

Take `O=c1[nH]cc(F)c(=O)[nH]1`: the activation in [1] is -32.6% and 6.33%. For the same compound, the Potency entry in assay [2], in [3] and in [4] was “inactive” in each case. Moreover, the Potency in assay [6] is 6.61 µM (active).

Take `O=c1c(-c2ccc(O)cc2)coc2cc(O)cc(O)c12`: the activation in assay [1] was -2.22% and -24.3% and -49.4%. The Potency result in assay [2], in assay [3] and in assay [4] was “inactive” throughout. Further, the Potency is 42.8 µM (active) in assay [5], 34 µM (active) in [6], 21.5 µM (active) in [7] and 42.8 µM (active) in assay [9].

`CC(C)(Oc1ccc(C2CC2(Cl)Cl)cc1)C(=O)O` (stereo not given): the activation in assay [1] was -8.47% and 20.1% and -16.4%. For the same compound, the Potency result in assay [2], in [3], in assay [4], in assay [6], in assay [8] and in [9] was “inactive” throughout. For the same compound, the Potency result in [10] was “inactive”.

With `Oc1ccc(/C=C/c2cc(O)cc(O)c2)cc1`, the activation in [1] was 1.67% and -36.3%. The Potency entry in [2], in assay [3] and in assay [4] was “inactive” each time. Further, the Potency in assay [6] was 16.6 µM (active).

On to `Cc1cccc(-c2[nH]c(C(C)(C)C)nc2-c2ccc3nccnc3c2)n1`, for which the activation in [1] was -6.37% and 25.5%. The Potency result in assay [2], in assay [3], in assay [4], in assay [11] and in [8] was “inactive” each time.

As to `NC(=O)c1ncn([C@@H]2O[C@H](CO)[C@@H](O)[C@H]2O)c1O`, the activation in assay [1] was -26.8% and 40.7%. Moreover, the Potency entry in assay [2], in [3], in assay [4], in assay [11], in assay [7] and in assay [8] was “inactive” in each case. In addition, the Potency result in assay [9] was “inactive”.

On to `Oc1ccc2ccccc2c1SSc1c(O)ccc2ccccc12`, for which the activation in [1] is -0.0951%. Also, the Potency result in [2] and in [4] was “inactive” each time. Moreover, the Potency in [3] was 14.1 µM (active); in assay [11], 6.61 µM (active); in [6], 16.6 µM (active); in [7], 18.6 µM (active); in assay [8], 23.5 µM (active); in [9], 20.9 µM (active). In assay [10], the Potency was 20.9 µM (active).

With `CC1COc2c(N3CCN(C)CC3)c(F)cc3c(=O)c(C(=O)O)cn1c23` (stereo not given), in assay [1], the activation was 11.7% and -7% and 13.8%. Further, the Potency result in assay [2], in [3], in assay [4], in assay [6], in assay [7] and in assay [8] was “inactive” throughout. In addition, the Potency entry in assay [9] and in assay [10] was “inactive” in each case. In assay [5], the viability is 102%.

For the compound `Cc1ccc(N(CC2=NCCN2)c2cccc(O)c2)cc1`, the activation in [1] is -15.3% and 15.9%. Further, the Potency entry in [2], in assay [3] and in assay [4] was “inactive” throughout. In addition, the viability in assay [5] is 97.5%. Further, the Potency in [6] was 26.3 µM (active); in assay [8], 23.5 µM (active).

For the compound `C[C@]12CC[C@@H]3c4ccc(O)cc4CC[C@H]3[C@@H]1CC[C@@H]2O`, in assay [1], the activation was 63.8%. Moreover, the Potency result in assay [2], in [3] and in assay [4] was “inactive” in each case. For the same compound, the Potency is 14.8 µM (active) in assay [8] and 16.6 µM (active) in [9].

In the case of `COc1ccc(CCN(C)CCCC(C#N)(c2ccc(OC)c(OC)c2)C(C)C)cc1OC` (stereo not given), the activation in assay [1] was -12.4% and 7.69%. Moreover, the Potency result in [2], in assay [3], in assay [4] and in assay [10] was “inactive” in each case. In assay [5], the viability was 94.7%. Also, in [8], the Potency was 16.6 µM (active).

For the compound `Nc1nc(N)c(N=O)c(OCC2CCCCC2)n1`, in assay [1], the activation was -20.9%. Also, the Potency entry in assay [2], in [3] and in [4] was “inactive” throughout. The Potency in assay [7] was 5.25 µM (active); in assay [8], 3.32 µM (active).

On to `CCN(CC)CCNC(=O)c1c(C)[nH]c(/C=C2\C(=O)Nc3ccc(F)cc32)c1C`, for which the Potency was 4.9 µM (active) and 26.9 µM (active) in [1]; 6.75 µM (active) in [2]; 5.9 µM (active) in assay [11]; 0.0468 µM (active) in assay [6]; 1.86 µM (active) in assay [7]; 3.72 µM (active) in [8]. Further, the Potency is 3.72 µM (active) in [9] and 4.68 µM (active) in assay [10]. Further, the Potency entry in assay [3] and in assay [4] was “inactive” each time.

As to `CC#C[C@]1(O)CC[C@H]2[C@@H]3CCC4=CC(=O)CCC4=C3[C@@H](c3ccc(N(C)C)cc3)C[C@@]21C`, the activation in assay [1] was 7.02%. Further, the Potency result in assay [2], in [3] and in assay [4] was “inactive” throughout. Further, the Potency in assay [6] is 23.5 µM (active); in assay [10] it was 18.6 µM (active).

For `O=C(c1ccc(OCCN2CCCCC2)cc1)c1c(-c2ccc(O)cc2)sc2cc(O)ccc12`, the activation in assay [1] was 20.9% and -56%. Further, the Potency entry in assay [2], in assay [3], in [4] and in assay [8] was “inactive” in each case. Moreover, the Potency is 11.8 µM (active) in assay [11], 18.6 µM (active) in assay [6] and 20.9 µM (active) in [10].

`OC(CCN1CCCCC1)(c1ccccc1)C1CC2C=CC1C2` (stereo not given): the activation in [1] was -27.6% and 6.19% and -26.9%. The Potency entry in assay [2], in assay [3], in [4], in assay [7], in [8] and in assay [9] was “inactive” in each case. Besides, the Potency result in [10] was “inactive”. Further, in assay [5], the viability was 97.6%. In addition, in [6], the Potency was 23.5 µM (active).

Consider `Cc1cc(C(C)(C)C)cc(C)c1CC1=NCCN1`, for which the activation in assay [1] was 4.18% and 6.06% and -36%. Also, the Potency result in assay [2], in assay [3], in assay [4] and in assay [10] was “inactive” throughout. Besides, the Potency in assay [6] was 18.6 µM (active).

For the compound `C[C@@H](c1ncncc1F)[C@](O)(Cn1cncn1)c1ccc(F)cc1F`, the activation in [1] was -3.85% and -2.78%. The Potency entry in [2], in assay [3], in assay [4], in assay [11], in [6] and in assay [8] was “inactive” throughout. In addition, the Potency result in assay [9] and in assay [10] was “inactive” each time.
